According to PubChem BioAssay (Tox21):
Results filed as inconclusive are left out. A call without a number means that no potency is given here. Active and inactive are the calls of the source. Unless noted, calls come from the whole dose curve.

Legend:
[1] = Nuclear factor erythroid 2-related factor 2/antioxidant responsive element (Nrf2/ARE) small molecule agonists: qHTS cell viability counter screen in human keratinocytes (AID 1919968; active = well fitted curve in the direction sought with a large enough effect in the repeat runs; an effect the other way counts as inactive or inconclusive; note: nearly all actives have a fitted effect of over 55% in size)
In short: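 Cells of the KeratinoSens line were plated at 1,500 per well and left for 5 h before compound transfer from DMSO stocks. After a 23 h incubation (37 C, 5% CO2), CellTiter-Fluor was added. Signal was taken as fluorescence intensity 1 h later.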

[2] = Nuclear factor erythroid 2-related factor 2/antioxidant responsive element (Nrf2/ARE) small molecule agonists: luciferase reporter gene qHTS assay in human keratinocytes (AID 1919969); note: nearly all actives have a fitted effect of over 35% in size
[3] = biological target: Gonadotropin-releasing hormone receptor (Homo sapiens) (UniProt P30968); experiment: Human gonadotropin-releasing hormone receptor (GnRHR) small molecule agonists, calcium flux assay in GnRHR-HEK293 cells (AID 1920063); note: nearly all actives have a fitted effect of over 35% in size
In short: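 Compounds dissolved in DMSO are pin-transferred onto dye-loaded GnRHR-HEK293 cells, which were seeded 18 h before at 37 C/5% CO2. Calcium signal is read as fluorescence intensity at 1 s intervals for 3 min.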

[4] = biological target: KiSS-1 receptor (Homo sapiens) (UniProt Q969F8); experiment: Human kisspeptin (KISS1R) small molecule agonists, calcium flux assay in KISS1R-HEK293 cells (AID 1920064; active = well fitted curve in the direction sought with a large enough effect in the repeat runs; an effect the other way counts as inactive or inconclusive)
In short: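 Cell line: HEK293, stable human KISS1R. Dye loading 1 h at 37 C after 18 h culture. Read: kinetic fluorescence, 480/540 nm, 3 min at 1 s intervals.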

[5] = G protein-coupled receptor (GPCR) small molecule agonists, calcium flux assay: HEK293 wild type cell line counter screen (AID 1920065)
In short: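 Tox21 10K compounds, 15 concentrations each in triplicate, pin-transferred in DMSO onto dye-loaded cells; kinetic read at 480/540 nm for 3 min, 1 s intervals.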

[6] = p53 small molecule agonists, cell-based qHTS assay with human liver microsomes (AID 1963577);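 note: p53 response element beta-lactamase reporter cells with liver microsomes plus NADPH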
In short: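 Metabolically competent format: test substances, human liver microsomes and NADPH (both 0.5 mg/mL final) incubated with p53RE-bla cells 16 h at 37 C. Beta-lactamase reporter signal then quantified by fluorescence.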

[7] = p53 small molecule agonists, cell-based qHTS assay with rat liver microsomes (AID 1963578)
In short: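 Each plate received p53RE-bla cells, then compound, then rat liver microsomes and NADPH (both 0.5 mg/mL final). Plates were held 16 h at 37 C, and beta-lactamase activity was detected with LiveBLAzer over 2 h.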

[8] = p53 small molecule agonists, cell-based qHTS assay with human liver microsomes: qHTS cell viability counter screen (AID 1963579); note: nearly all actives have a fitted effect of over 45% in size
In short: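 Tox21 library compounds, delivered from DMSO stocks, were tested on p53RE-bla cells together with 0.5 mg/mL human liver microsomes and 0.5 mg/mL NADPH (final) over 16 h at 37 C; CellTiter-Glo luminescence served as the cytotoxicity measure.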

[9] = p53 small molecule agonists, cell-based qHTS assay with rat liver microsomes: qHTS cell viability counter screen (AID 1963580); note: nearly all actives have a fitted effect of over 45% in size
In short: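 After the beta-lactamase ratio was read, CellTiter-Glo was added to the same wells and luminescence measured at 30 min; cells had been treated 16 h at 37 C with compounds, rat liver microsomes and NADPH (0.5 mg/mL final each).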

[10] = p53 small molecule agonists, cell-based qHTS assay: qHTS cell viability counter screen (AID 1963581); note: nearly all actives have a fitted effect of over 45% in size
In short: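 ATP content measured by luminescence in HCT-116 p53RE-bla cells treated 16 h at 37 C, same wells as the reporter screen.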

[11] = p53 small molecule agonists, cell-based qHTS assay (AID 1963582; active = well fitted activation curve with a large enough effect in the signal ratio in the repeat runs, not every such curve was filed as active; the % refers to the signal ratio)
In short: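 16 h compound exposure (37 C) of p53 response element–bla cells, preceded by 5 h recovery at 37 C/5% CO2; read-out via LiveBLAzer B/G FRET substrate, 2 h RT, fluorescence intensity.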

[12] = biological target: 5-hydroxytryptamine receptor 2A (Homo sapiens) (UniProt P28223); experiment: 5-hydroxytryptamine receptor 2A (HTR2A) small molecule antagonists, cell-based qHTS assay (AID 1963586); note: nearly all actives have a fitted effect of over 45% in size
In short: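 CHO cells stably expressing human HTR2A were plated for 18 h at 37 C, then loaded with calcium dye for 1 h. Compounds were preincubated 5 min at room temperature before DOI (4 nM solution) was added. Kinetic fluorescence was read for 3 min.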

[13] = biological target: 5-hydroxytryptamine receptor 2A (Homo sapiens) (UniProt P28223); experiment: 5-hydroxytryptamine receptor 2A (HTR2A) small molecule agonists, cell-based qHTS assay (AID 1963587); note: nearly all actives have a fitted effect of over 30% in size
In short: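 CHO cells stably expressing human HTR2A, plated 18 h, loaded with calcium dye 1 h at 37 C. Agonist mode: compounds added and intracellular calcium fluorescence recorded kinetically for 2 min at 1 sec intervals.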

[14] = biological target: Muscarinic acetylcholine receptor M1 (Homo sapiens) (UniProt P11229); experiment: Cholinergic receptor muscarinic 1 (CHRM1) small molecule antagonists, cell-based qHTS assay (AID 1963588); note: nearly all actives have a fitted effect of over 40% in size
In short: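 Compounds were tested at 15 concentrations in three independent runs. Dye-loaded CHRM1-CHO cells were exposed 5 min at room temperature before stimulation by acetylcholine added at 50nM. Intracellular calcium was read kinetically on FDSS for 3 min.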

[15] = biological target: Muscarinic acetylcholine receptor M1 (Homo sapiens) (UniProt P11229); experiment: Cholinergic receptor muscarinic 1 (CHRM1) small molecule agonists, cell-based qHTS assay (AID 1963589); note: nearly all actives have a fitted effect of over 35% in size
In short: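 Homogeneous fluorescence calcium flux, agonist mode. Human M1-expressing CHO cells; compound dosed at 15 concentrations, three independent runs; signal sampled every 1 sec.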

[16] = cAMP Responsive Elements (CRE) small molecule agonists, cell-based qHTS assay (AID 1963590)
In short: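 HEK 293T cells stably bearing CRE-bla were plated at 2,000 cells per well and rested 18 h. Compounds, positive controls or DMSO were added for 3 h at 37 C. LiveBLAzer B/G substrate was then loaded for 2 h at room temperature.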

[17] = cAMP Responsive Elements (CRE) small molecule antagonists, cell-based qHTS assay (AID 1963591; active = well fitted inhibition curve with a large enough effect in the signal ratio in the repeat runs, not every such curve was filed as active; the % refers to the signal ratio)
In short: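 First, CRE-bla HEK293T cells settled 18 h at 37 C. Next, compound and 0.25 uM final NKH477 were applied for 3 h. Last, LiveBLAzer B/G substrate was loaded for 2 h at room temperature.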

[18] = biological target: D(2) dopamine receptor (Homo sapiens) (UniProt P14416); experiment: Dopamine D2 receptor (DRD2) small molecule agonists, cell-based qHTS assay (AID 1963594); note: nearly all actives have a fitted effect of over 35% in size; note: potency is the fitted concentration of half-maximal effect
In short: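 HEK293 cells stably expressing human DRD2, pre-treated with PDE inhibitor Ro20-1724 (0.1 mM final) and compound 10 min at room temperature, then stimulated with NKH477 (200nM […]) for 30 min. cAMP read by HTRF (665/620 nm).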

[19] = biological target: D(2) dopamine receptor (Homo sapiens) (UniProt P14416); experiment: Dopamine D2 receptor (DRD2) small molecule antagonists, cell-based qHTS assay (AID 1963595; active = well fitted inhibition curve with a large enough effect in the signal ratio in the repeat runs, with a control signal flat; the % refers to the signal ratio)
In short: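 HEK293 cells stably expressing DRD2 were preincubated with 0.1 mM Ro20-1724, then with compound for 10 min at room temperature. Cells were stimulated with 200 nM NKH477 plus 12 nM quinpirole for 30 min, and cAMP was read by HTRF.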

[20] = biological target: Beta-2 adrenergic receptor (Homo sapiens) (UniProt P07550); experiment: Adrenergic beta2 receptor (ADRB2) small molecule antagonists, cell-based qHTS assay (AID 1963592); note: series mostly up to about 92 µM; nearly all actives have a fitted effect of over 50% in size
In short: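 Assay format: CHO-ADRB2 cells, 18-20hr seeding at 37C/5% CO2, then compound plus 1nM isoproterenol agonist mix for 0.5hr RT. Homogeneous time-resolved fluorescence cAMP detection after 1hr, expressed as 665/615 nm ratio.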

Sequence of Gonadotropin-releasing hormone receptor (Homo sapiens) (P30968 whole entry, looked up): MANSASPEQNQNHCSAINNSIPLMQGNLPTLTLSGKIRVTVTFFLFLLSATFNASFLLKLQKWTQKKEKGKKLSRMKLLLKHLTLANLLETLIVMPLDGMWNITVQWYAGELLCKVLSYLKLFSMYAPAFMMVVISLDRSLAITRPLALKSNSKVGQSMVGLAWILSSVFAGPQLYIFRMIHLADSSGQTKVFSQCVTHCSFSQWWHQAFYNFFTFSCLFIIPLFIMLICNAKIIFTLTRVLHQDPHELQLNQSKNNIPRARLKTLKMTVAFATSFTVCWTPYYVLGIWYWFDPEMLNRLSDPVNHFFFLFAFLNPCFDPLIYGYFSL
Sequence of D(2) dopamine receptor (Homo sapiens) (P14416 whole entry, looked up): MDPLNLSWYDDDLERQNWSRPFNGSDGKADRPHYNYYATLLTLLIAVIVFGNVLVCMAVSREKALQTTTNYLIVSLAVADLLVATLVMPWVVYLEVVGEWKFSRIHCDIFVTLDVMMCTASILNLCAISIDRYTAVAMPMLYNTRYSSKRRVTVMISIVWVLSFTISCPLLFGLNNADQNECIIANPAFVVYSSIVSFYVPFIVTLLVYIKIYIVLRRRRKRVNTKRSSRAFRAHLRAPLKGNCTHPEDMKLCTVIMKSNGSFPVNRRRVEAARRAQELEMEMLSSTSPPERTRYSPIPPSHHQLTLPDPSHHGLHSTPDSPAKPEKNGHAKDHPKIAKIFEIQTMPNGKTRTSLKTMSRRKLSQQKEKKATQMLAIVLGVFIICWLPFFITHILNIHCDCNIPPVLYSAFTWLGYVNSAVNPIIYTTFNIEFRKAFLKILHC
Sequence of Beta-2 adrenergic receptor (Homo sapiens) (P07550 whole entry, looked up): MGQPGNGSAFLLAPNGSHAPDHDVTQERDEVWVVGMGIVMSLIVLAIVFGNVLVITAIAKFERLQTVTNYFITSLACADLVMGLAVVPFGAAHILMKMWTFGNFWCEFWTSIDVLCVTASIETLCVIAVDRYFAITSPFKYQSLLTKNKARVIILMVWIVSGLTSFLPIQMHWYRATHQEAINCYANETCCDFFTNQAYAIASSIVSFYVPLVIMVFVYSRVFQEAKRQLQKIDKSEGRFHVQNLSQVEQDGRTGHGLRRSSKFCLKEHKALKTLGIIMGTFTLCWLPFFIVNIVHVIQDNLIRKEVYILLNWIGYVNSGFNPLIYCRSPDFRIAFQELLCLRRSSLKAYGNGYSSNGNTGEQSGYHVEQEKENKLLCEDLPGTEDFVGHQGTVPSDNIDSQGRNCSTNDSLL
Sequence of Muscarinic acetylcholine receptor M1 (Homo sapiens) (P11229 whole entry, looked up): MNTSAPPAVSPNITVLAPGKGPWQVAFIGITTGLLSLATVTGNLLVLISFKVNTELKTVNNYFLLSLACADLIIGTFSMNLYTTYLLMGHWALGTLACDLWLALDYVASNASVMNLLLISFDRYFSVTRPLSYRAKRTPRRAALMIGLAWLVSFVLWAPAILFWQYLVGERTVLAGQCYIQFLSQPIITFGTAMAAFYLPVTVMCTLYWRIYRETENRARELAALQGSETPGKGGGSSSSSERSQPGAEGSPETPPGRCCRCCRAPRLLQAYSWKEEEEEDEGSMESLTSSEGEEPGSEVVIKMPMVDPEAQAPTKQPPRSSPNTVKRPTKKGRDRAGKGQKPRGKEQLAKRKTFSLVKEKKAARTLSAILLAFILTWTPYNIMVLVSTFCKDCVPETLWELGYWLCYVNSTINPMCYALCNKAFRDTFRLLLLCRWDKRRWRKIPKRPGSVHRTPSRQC
Sequence of 5-hydroxytryptamine receptor 2A (Homo sapiens) (P28223 whole entry, looked up): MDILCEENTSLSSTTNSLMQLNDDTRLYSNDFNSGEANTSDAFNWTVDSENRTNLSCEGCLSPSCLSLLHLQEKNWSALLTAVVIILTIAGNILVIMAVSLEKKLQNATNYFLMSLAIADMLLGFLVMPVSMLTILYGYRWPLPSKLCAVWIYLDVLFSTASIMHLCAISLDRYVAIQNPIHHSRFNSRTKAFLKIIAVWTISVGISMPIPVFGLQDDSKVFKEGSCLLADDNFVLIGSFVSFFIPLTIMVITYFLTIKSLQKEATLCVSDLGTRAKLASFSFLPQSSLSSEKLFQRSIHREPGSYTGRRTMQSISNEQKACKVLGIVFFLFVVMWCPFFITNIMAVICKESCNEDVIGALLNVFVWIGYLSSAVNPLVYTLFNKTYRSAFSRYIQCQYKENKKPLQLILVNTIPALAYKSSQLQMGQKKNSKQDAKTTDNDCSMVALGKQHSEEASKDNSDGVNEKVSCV
Sequence of KiSS-1 receptor (Homo sapiens) (Q969F8 whole entry, looked up): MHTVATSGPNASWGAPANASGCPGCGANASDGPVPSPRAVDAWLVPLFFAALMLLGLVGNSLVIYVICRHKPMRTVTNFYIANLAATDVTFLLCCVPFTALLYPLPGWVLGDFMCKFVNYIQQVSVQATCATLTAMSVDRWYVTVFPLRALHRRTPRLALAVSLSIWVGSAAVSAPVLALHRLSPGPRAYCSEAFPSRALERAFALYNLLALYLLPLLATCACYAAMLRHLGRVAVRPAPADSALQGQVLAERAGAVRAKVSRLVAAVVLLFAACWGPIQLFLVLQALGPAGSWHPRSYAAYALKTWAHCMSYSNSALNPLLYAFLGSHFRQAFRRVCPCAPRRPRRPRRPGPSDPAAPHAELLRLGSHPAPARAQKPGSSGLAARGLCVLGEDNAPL

Row | SMILES | Potency [1] | Potency [2] | Potency [3] | Potency [4] | Potency [5] | Potency [6] | Potency [7] | Potency [8] | Potency [9] | Potency [10] | Potency [11] | Potency [12] | Potency [13] | Potency [14] | Potency [15] | Potency [16] | Potency [17] | Potency [18] | Potency [19] | Potency [20]
1 | CCCOCCOCCOCCO | inactive | inactive | inactive | inactive | inactive | inactive | inactive | inactive | inactive | inactive | inactive | inactive | inactive | inactive | inactive | inactive | inactive | inactive | inactive | 
2 | CCN1CCc2nc(N)oc2CC1 | inactive | inactive | inactive | inactive | inactive | inactive | inactive | inactive | inactive | inactive | inactive | inactive | inactive | inactive | inactive |  | inactive | 26.6 µM (active) | inactive | inactive
3 | CC(=O)OCCc1ccccc1 | inactive | inactive | inactive | inactive | inactive | inactive | inactive | inactive | inactive | inactive | inactive | inactive | inactive | inactive | inactive | inactive |  | inactive | inactive | inactive
4 | Cc1ccc(C=O)cc1 | inactive | inactive | inactive | inactive | inactive | inactive | inactive | inactive | inactive | inactive | inactive | inactive | inactive | inactive | inactive | inactive |  | inactive | inactive | inactive
5 | N=c1nc(N2CCCCC2)cc(N)n1O | inactive | inactive | inactive | inactive | inactive | inactive | inactive | inactive | inactive | inactive | inactive | inactive | inactive | inactive | inactive | inactive |  | inactive | inactive | inactive
6 | CC(COC(=O)c1ccccc1)OC(=O)c1ccccc1 (stereo not drawn) | inactive | inactive | inactive | inactive | inactive | inactive | inactive | inactive | inactive | inactive | inactive | inactive | inactive | inactive | inactive |  | inactive | inactive | inactive | inactive
7 | NC(=O)c1ccc([N+](=O)[O-])cc1Cl | inactive | inactive | inactive | inactive | inactive | inactive | inactive | inactive | inactive | inactive | inactive | inactive | inactive | inactive | inactive |  | inactive | inactive | inactive | inactive
